Measured values: PubChem BioAssay AID1159580 (chemical genetic matrix, 2015)
About 2,000 (36%) of roughly 5,500 compounds were called active. Roughly 18% stayed inconclusive and do not appear here. Some of the results follow. A number with no mark means an inactive call. Cut-off read from the data, not from the text of the source: active = normalized growth mostly below about 0.91 (no sharp cut-off); inconclusive = no clear call, values can overlap the other calls; inactive = mostly above about 0.92.

Assay: chemical genetic growth profiling, strain panel (AID 1159580);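 note: tested at 20 µM; growth read once vehicle control cultures reached saturation at 30 °C; 1 = growth at the plate median or of vehicle wells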
Settings: growth OD
[1] = S. cerevisiae deletion strains, locus YAL013W, strain DEP1, stronger effect = lower value
[2] = S. cerevisiae deletion strains, locus YBR229C, strain ROT2, stronger effect = lower value
[3] = S. cerevisiae deletion strains, locus YDL101C, strain DUN1, stronger effect = lower value
[4] = S. cerevisiae deletion strains, locus YDR150W, strain NUM1, stronger effect = lower value
[5] = S. cerevisiae deletion strains, locus YEL061C, strain CIN8, stronger effect = lower value
[6] = S. cerevisiae deletion strains, locus YGR078C, strain PAC10, stronger effect = lower value
[7] = S. cerevisiae deletion strains, locus YHR030C, strain SLT2, stronger effect = lower value
[8] = S. cerevisiae deletion strains, locus YHR087W, strain rtc3, stronger effect = lower value
[9] = S. cerevisiae deletion strains, locus YJR043C, strain POL32, stronger effect = lower value
[10] = S. cerevisiae deletion strains, locus YJR075W, strain HOC1, stronger effect = lower value
[11] = S. cerevisiae deletion strains, locus YLR039C, strain RIC1, stronger effect = lower value
[12] = S. cerevisiae deletion strains, locus YLR058C, strain SHM2 (second series), stronger effect = lower value
[13] = S. cerevisiae deletion strains, locus YLR085C, strain ARP6, stronger effect = lower value
[14] = S. cerevisiae deletion strains, locus YLR262C, strain YPT6, stronger effect = lower value
[15] = S. cerevisiae deletion strains, locus YML094W, strain GIM5, stronger effect = lower value
[16] = S. cerevisiae deletion strains, locus YMR219W, strain ESC1, stronger effect = lower value
[17] = S. cerevisiae deletion strains, locus YMR263W, strain SAP30, stronger effect = lower value
[18] = S. cerevisiae deletion strains, locus YNL153C, strain GIM3, stronger effect = lower value
[19] = S. cerevisiae deletion strains, locus YNL298W, strain CLA4 (second series), stronger effect = lower value
[20] = S. cerevisiae deletion strains, locus YNL322C, strain KRE1, stronger effect = lower value
[21] = S. cerevisiae deletion strains, locus YNR030W, strain Alg12, stronger effect = lower value
[22] = S. cerevisiae deletion strains, locus YPL055C, strain LGE1, stronger effect = lower value
[23] = S. cerevisiae deletion strains, locus YPL241C, strain CIN2, stronger effect = lower value
[24] = S. cerevisiae deletion strains, locus YPR135W, strain CTF4, stronger effect = lower value
[25] = S. cerevisiae strains, strain wild type, stronger effect = lower value

## CC(=O)/C(=C\N(C)C)Sc1nnc(C(F)(F)F)n1C
[1]
  normalized growth: 1.06
[2]
  normalized growth: 1.03
[3]
  normalized growth: 0.968
[4]
  normalized growth: 1.02
[5]
  normalized growth: 1.01
[6]
  normalized growth: 1.01
[7]
  normalized growth: 1.06
[8]
  normalized growth: 1.04
S. cerevisiae deletion strains, locus YJL187C, strain SWE1, stronger effect = lower value
  normalized growth: 0.998
[9]
  normalized growth: 1.01
[10]
  normalized growth: 0.987
S. cerevisiae deletion strains, locus YKL190W, strain CNB1, stronger effect = lower value
  normalized growth: 0.993
[11]
  normalized growth: 1.05
[12]
  normalized growth: 1
[13]
  normalized growth: 1.16
[14]
  normalized growth: 1.01
[15]
  normalized growth: 1.06
[16]
  normalized growth: 1.02
[17]
  normalized growth: 1.01
S. cerevisiae deletion strains, locus YNL128W, strain TEP1, stronger effect = lower value
  normalized growth: 1.01
[18]
  normalized growth: 1.02
[19]
  normalized growth: 1.03
[20]
  normalized growth: 1
[21]
  normalized growth: 1.02
[22]
  normalized growth: 1.09
[23]
  normalized growth: 1.1
[24]
  normalized growth: 1.21
[25]
  normalized growth: 1.01

## CC(=O)/C(=C\N(C)C)Sc1ccc(Cl)cc1
[1]
  normalized growth: 0.883 (active)
[2]
  normalized growth: 0.82 (active)
S. cerevisiae deletion strains, locus YCL061C, strain MRC1, stronger effect = lower value
  normalized growth: 0.838 (active)
[3]
  normalized growth: 0.897 (active)
S. cerevisiae deletion strains, locus YDL134C, strain PPH21, stronger effect = lower value
  normalized growth: 0.976
[4]
  normalized growth: 0.859
[5]
  normalized growth: 0.989
[6]
  normalized growth: 0.817 (active)
[7]
  normalized growth: 1.02
[8]
  normalized growth: 0.832 (active)
[9]
  normalized growth: 0.888 (active)
[10]
  normalized growth: 0.776 (active)
[11]
  normalized growth: 0.876
[12]
  normalized growth: 0.817 (active)
[13]
  normalized growth: 1.12
[14]
  normalized growth: 0.873
[15]
  normalized growth: 1.07
[16]
  normalized growth: 0.86 (active)
[17]
  normalized growth: 0.839 (active)
[18]
  normalized growth: 0.793 (active)
[19]
  normalized growth: 1.03
[20]
  normalized growth: 0.819 (active)
[21]
  normalized growth: 1.03
S. cerevisiae deletion strains, locus YOL006C, strain TOP1, stronger effect = lower value
  normalized growth: 1.09
[22]
  normalized growth: 0.933
[23]
  normalized growth: 0.937
[24]
  normalized growth: 1.29
[25]
  normalized growth: 0.975

## Cc1c(NCN2C(=O)CCC2=O)cc2c(c1[N+](=O)[O-])C(C)(C)CC2(C)C
S. cerevisiae deletion strains, locus YAR019C, strain CDC15, stronger effect = lower value
  normalized growth: 0.963
S. cerevisiae deletion strains, locus YBL105C, strain PKC1, stronger effect = lower value
  normalized growth: 0.962
S. cerevisiae deletion strains, locus YBR135W, strain CKS1, stronger effect = lower value
  normalized growth: 0.967
S. cerevisiae deletion strains, locus YBR136W, strain MEC1, stronger effect = lower value
  normalized growth: 0.959
S. cerevisiae deletion strains, locus YBR160W, strain CDC28, stronger effect = lower value
  normalized growth: 0.967
S. cerevisiae deletion strains, locus YDL017W, strain CDC7, stronger effect = lower value
  normalized growth: 0.961
S. cerevisiae deletion strains, locus YDL028C, strain MPS1, stronger effect = lower value
  normalized growth: 0.962
[3]
  normalized growth: 0.942
S. cerevisiae deletion strains, locus YDL108W, strain KIN28, stronger effect = lower value
  normalized growth: 0.965
S. cerevisiae deletion strains, locus YDL132W, strain cdc53, stronger effect = lower value
  normalized growth: 0.948
S. cerevisiae deletion strains, locus YDL214C, strain PRR2, stronger effect = lower value
  normalized growth: 0.925
S. cerevisiae deletion strains, locus YDR052C, strain DBF4, stronger effect = lower value
  normalized growth: 0.956
S. cerevisiae deletion strains, locus YDR054C, strain cdc34, stronger effect = lower value
  normalized growth: 0.958
S. cerevisiae deletion strains, locus YDR226W, strain ADK1, stronger effect = lower value
  normalized growth: 0.955
S. cerevisiae deletion strains, locus YDR477W, strain SNF1, stronger effect = lower value
  normalized growth: 0.913
S. cerevisiae deletion strains, locus YER123W, strain YCK3, stronger effect = lower value
  normalized growth: 0.9
S. cerevisiae deletion strains, locus YER133W, strain GLC7, stronger effect = lower value
  normalized growth: 0.879
S. cerevisiae deletion strains, locus YFL009W, strain cdc4, stronger effect = lower value
  normalized growth: 0.957
S. cerevisiae deletion strains, locus YFL029C, strain CAK1, stronger effect = lower value
  normalized growth: 0.95
S. cerevisiae deletion strains, locus YFR003C, strain YPI1, stronger effect = lower value
  normalized growth: 0.961
S. cerevisiae deletion strains, locus YFR019W, strain FAB1, stronger effect = lower value
  normalized growth: 0.952
S. cerevisiae deletion strains, locus YFR028C, strain CDC14, stronger effect = lower value
  normalized growth: 0.956
S. cerevisiae deletion strains, locus YGR040W, strain KSS1, stronger effect = lower value
  normalized growth: 0.912
S. cerevisiae deletion strains, locus YGR052W, strain FMP48, stronger effect = lower value
  normalized growth: 0.933
S. cerevisiae deletion strains, locus YGR092W, strain DBF2, stronger effect = lower value
  normalized growth: 0.931
[7]
  normalized growth: 0.909
S. cerevisiae deletion strains, locus YHR079C, strain IRE1, stronger effect = lower value
  normalized growth: 0.894
S. cerevisiae deletion strains, locus YHR082C, strain KSP1, stronger effect = lower value
  normalized growth: 0.993
S. cerevisiae deletion strains, locus YHR205W, strain SCH9, stronger effect = lower value
  normalized growth: 0.904
S. cerevisiae deletion strains, locus YIL147C, strain SLN1, stronger effect = lower value
  normalized growth: 0.963
S. cerevisiae deletion strains, locus YJL095W, strain BCK1, stronger effect = lower value
  normalized growth: 0.839
S. cerevisiae deletion strains, locus YJL128C, strain PBS2, stronger effect = lower value
  normalized growth: 0.901
S. cerevisiae deletion strains, locus YJL157C, strain FAR1, stronger effect = lower value
  normalized growth: 0.92
S. cerevisiae deletion strains, locus YJR016C, strain ILV3, stronger effect = lower value
  normalized growth: 0.96
S. cerevisiae deletion strains, locus YJR066W, strain TOR1 (second series), stronger effect = lower value
  normalized growth: 0.861
S. cerevisiae deletion strains, locus YJR066W, strain TOR1, stronger effect = lower value
  normalized growth: 1.03
S. cerevisiae deletion strains, locus YKL048C, strain ELM1, stronger effect = lower value
  normalized growth: 0.928
S. cerevisiae deletion strains, locus YKL067W, strain YNK1, stronger effect = lower value
  normalized growth: 0.929
S. cerevisiae deletion strains, locus YKL101W, strain HSL1, stronger effect = lower value
  normalized growth: 0.922
S. cerevisiae deletion strains, locus YKL193C, strain SDS22, stronger effect = lower value
  normalized growth: 0.95
S. cerevisiae deletion strains, locus YKL203C, strain TOR2, stronger effect = lower value
  normalized growth: 0.978
S. cerevisiae deletion strains, locus YLR113W, strain HOG1, stronger effect = lower value
  normalized growth: 0.861 (active)
S. cerevisiae deletion strains, locus YLR133W, strain CKI1, stronger effect = lower value
  normalized growth: 0.944
S. cerevisiae deletion strains, locus YLR403W, strain SFP1, stronger effect = lower value
  normalized growth: 0.921
S. cerevisiae deletion strains, locus YML070W, strain DAK1, stronger effect = lower value
  normalized growth: 0.911
S. cerevisiae deletion strains, locus YMR001C, strain CDC5, stronger effect = lower value
  normalized growth: 0.956
S. cerevisiae deletion strains, locus YMR205C, strain PFK2 (second series), stronger effect = lower value
  normalized growth: 0.927
S. cerevisiae deletion strains, locus YMR277W, strain FCP1, stronger effect = lower value
  normalized growth: 0.96
S. cerevisiae deletion strains, locus YNL006W, strain LST8, stronger effect = lower value
  normalized growth: 0.954
S. cerevisiae deletion strains, locus YNL020C, strain ARK1, stronger effect = lower value
  normalized growth: 0.932
S. cerevisiae deletion strains, locus YNL161W, strain CBK1, stronger effect = lower value
  normalized growth: 0.95
S. cerevisiae deletion strains, locus YNL183C, strain NPR1, stronger effect = lower value
  normalized growth: 0.977
S. cerevisiae deletion strains, locus YNL207W, strain RIO2, stronger effect = lower value
  normalized growth: 0.965
S. cerevisiae deletion strains, locus YNL222W, strain SSU72, stronger effect = lower value
  normalized growth: 0.959
S. cerevisiae deletion strains, locus YNL307C, strain MCK1 (second series), stronger effect = lower value
  normalized growth: 0.94
S. cerevisiae deletion strains, locus YOL078W, strain AVO1, stronger effect = lower value
  normalized growth: 0.952
S. cerevisiae deletion strains, locus YOL136C, strain PFK27, stronger effect = lower value
  normalized growth: 0.914
S. cerevisiae deletion strains, locus YOR061W, strain CKA2, stronger effect = lower value
  normalized growth: 0.945
S. cerevisiae deletion strains, locus YOR119C, strain RIO1, stronger effect = lower value
  normalized growth: 0.951
S. cerevisiae deletion strains, locus YOR231W, strain MKK1, stronger effect = lower value
  normalized growth: 0.943
S. cerevisiae deletion strains, locus YOR329C, strain SCD5, stronger effect = lower value
  normalized growth: 0.961
S. cerevisiae deletion strains, locus YPL031C, strain PHO85, stronger effect = lower value
  normalized growth: 0.899
S. cerevisiae deletion strains, locus YPL153C, strain RAD53, stronger effect = lower value
  normalized growth: 0.905
S. cerevisiae deletion strains, locus YPL204W, strain HRR25, stronger effect = lower value
  normalized growth: 0.891
S. cerevisiae deletion strains, locus YPL209C, strain IPL1, stronger effect = lower value
  normalized growth: 0.957
S. cerevisiae deletion strains, locus YPL256C, strain CLN2, stronger effect = lower value
  normalized growth: 0.87
S. cerevisiae deletion strains, locus YPR025C, strain CCL1, stronger effect = lower value
  normalized growth: 0.952
S. cerevisiae deletion strains, locus YPR106W, strain ISR1, stronger effect = lower value
  normalized growth: 0.949
S. cerevisiae deletion strains, locus YPR111W, strain DBF20, stronger effect = lower value
  normalized growth: 0.943
S. cerevisiae deletion strains, strain NNK1, stronger effect = lower value
  normalized growth: 0.937
S. cerevisiae deletion strains, strain TSCII, stronger effect = lower value
  normalized growth: 0.953
